According to PubChem BioAssay (NCI):
The panel holds about 79,000 compounds, 15% with a hit somewhere; the sample as a whole holds those more often. Calls of active or inactive are those of the source. Rule as the data show it: active = growth inhibition above about 70%; inactive = the rest.

Assays:
[1] = NCI Yeast Anticancer Drug Screen. Data for the rad52 strain (AID 147);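 also: 0% = growth of vehicle-treated control cultures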; conditions: S. cerevisiae rad52 mutant growth inhibition, stronger effect = higher value
In short: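 Compounds are applied to a genetically defined yeast strain lacking normal DNA damage repair, and inhibition of growth is expressed relative to cultures given vehicle only.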

[2] = NCI Yeast Anticancer Drug Screen. Data for the wt1 strain (AID 149);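 also: 0% = growth of vehicle-treated wt1 cultures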; conditions: S. cerevisiae wt1 strain (SPY 50644) growth inhibition, stronger effect = higher value
In short: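 wt1 strain grown with compound or vehicle; inhibition taken from the growth difference.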

[3] = NCI Yeast Anticancer Drug Screen. Data for the rad50EPP+ strain (AID 151);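 also: 0% = growth of vehicle-treated control cultures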; conditions: S. cerevisiae rad50 mutant strain, stronger effect = higher value
In short: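 Compounds were applied to the rad50EPP+ yeast strain, which bears a defined DNA repair alteration, and growth inhibition was determined relative to vehicle-treated cultures.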

[4] = NCI Yeast Anticancer Drug Screen. Data for the mgt1 strain (AID 153); conditions: S. cerevisiae mgt1 mutant growth inhibition, stronger effect = higher value
In short: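 Strain: mgt1 yeast, one of a set carrying defined DNA damage repair or cell cycle control alterations. Compound-treated growth compared with vehicle.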

[5] = NCI Yeast Anticancer Drug Screen. Data for the rad50 strain (AID 155);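 also: 0% = growth of vehicle-only cultures of the same strain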; conditions: S. cerevisiae rad50 strain growth inhibition, stronger effect = higher value
In short: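 DNA repair mutant yeast, compound exposure, growth read-out; inhibition is taken relative to vehicle.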

[6] = NCI Yeast Anticancer Drug Screen. Data for the mec2-1 strain (AID 157); conditions: S. cerevisiae mec2-1 strain, stronger effect = higher value
In short: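 Strain: mec2-1 (DNA repair/cell cycle alteration). Compound exposure, then growth measured; inhibition expressed relative to vehicle.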

[7] = NCI Yeast Anticancer Drug Screen. Data for the rad14 strain (AID 159);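 also: 0% = growth of vehicle-treated control cultures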; conditions: S. cerevisiae rad14 strain growth inhibition, stronger effect = higher value
In short: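 DNA repair-defective yeast, compound-exposed; % growth inhibition derived by comparison with vehicle-treated controls.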

[8] = NCI Yeast Anticancer Drug Screen. Data for the sgs1 mgt1 strain (AID 161);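 also: 0% = growth of cultures given vehicle only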; conditions: S. cerevisiae sgs1 mgt1 strain, stronger effect = higher value
In short: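 Genetically altered yeast, compound exposure, growth inhibition relative to vehicle.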

[9] = NCI Yeast Anticancer Drug Screen. Data for the CLN2oe strain (AID 163);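 also: 0% = growth of vehicle-only control cultures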; conditions: S. cerevisiae CLN2oe strain, stronger effect = higher value
In short: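 Growth of a genetically modified yeast strain is measured after compound exposure and compared with cultures given vehicle alone.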

[10] = NCI Yeast Anticancer Drug Screen. Data for the cln2 rad14 strain (AID 165);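 also: 0% = growth equal to vehicle treated cultures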; conditions: S. cerevisiae cln2 rad14 strain, stronger effect = higher value
In short: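 Compounds are applied to the cln2 rad14 yeast strain, and growth is then compared with that of vehicle-treated cultures to give inhibition.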

[11] = NCI Yeast Anticancer Drug Screen. Data for the bub3 strain (AID 167); conditions: S. cerevisiae bub3 mutant strain, stronger effect = higher value
In short: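 In this screen, a yeast mutant lacking normal mitotic checkpoint function is challenged with compound. Relative growth versus vehicle gives the inhibition value.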

[12] = NCI Yeast Anticancer Drug Screen. Data for the wt2 strain (AID 169);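 also: 0% = growth of vehicle-treated yeast cultures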; conditions: S. cerevisiae wt2 strain growth inhibition, stronger effect = higher value
In short: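 This strain belongs to a panel of yeast strains with defined genetic alterations in DNA damage repair or cell cycle control. Compounds are applied, and growth inhibition is measured against vehicle-treated cultures.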

[13] = NCI Yeast Anticancer Drug Screen. Data for the sgs1 strain (AID 173);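 also: 0% = growth of vehicle-only control cultures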; conditions: S. cerevisiae sgs1 mutant, stronger effect = higher value
In short: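 Growth of a yeast strain bearing a defined genetic alteration is measured after compound treatment. Inhibition is expressed relative to vehicle-only controls.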

[14] = NCI Yeast Anticancer Drug Screen. Data for the mlh1 rad18 strain (AID 175); conditions: S. cerevisiae mlh1 rad18 strain growth inhibition, stronger effect = higher value
In short: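 Read-out is yeast growth inhibition, calculated against vehicle-only controls. The compound was applied to a strain engineered with DNA damage repair alterations.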

[15] = NCI Yeast Anticancer Drug Screen. Data for the rad18 strain (AID 177); conditions: S. cerevisiae rad18 mutant growth inhibition, stronger effect = higher value
In short: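 Growth of the mutant yeast strain after compound exposure, normalised to vehicle-only cultures.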

[16] = at 5.0 µM (retest, dose inferred, filed as 0.5)
[17] = at 50.0 µM (retest, dose inferred, filed as 5.0)

Measured: growth inhibition

CCOC1=C/C(=N\Nc2ccc([N+](=O)[O-])cc2)CCC1
inactive: [1]; at 1.2 µM 0% | [1]; at 3.7 µM 8% | [1]; at 11.0 µM 29% | [1]; at 33.0 µM 69% | [1]; at 100.0 µM 26% | [2]; at 1.2 µM 0% | [2]; at 3.7 µM 7% | [2]; at 11.0 µM 9% | [2]; at 33.0 µM 24% | [2]; at 100.0 µM 18% | [3]; at 1.2 µM 3% | [3]; at 3.7 µM 20% | [3]; at 100.0 µM 58% | [4]; at 1.2 µM 3% | [4]; at 3.7 µM 9% | [4]; at 11.0 µM 18% | [4]; at 33.0 µM 22% | [4]; at 100.0 µM 10% | [5]; at 1.2 µM 3% | [5]; at 3.7 µM 10% | [5]; [16] 17% | [5]; at 11.0 µM 22% | [5]; at 33.0 µM 30% | [5]; [17] 51% | [5]; at 50.0 µM 23.4% | [5]; at 100.0 µM 10% | [6]; at 1.2 µM 0% | [6]; at 3.7 µM 5% | [6]; [16] 1% | [6]; at 11.0 µM 19% | [6]; at 33.0 µM 31% | [6]; [17] 67% | [6]; at 50.0 µM 37.9% | [6]; at 100.0 µM 11% | [7]; at 1.2 µM 2% | [7]; at 3.7 µM 9% | [7]; at 11.0 µM 27% | [7]; at 100.0 µM 33% | [8]; [16] 10% | [8]; [17] 21% | [8]; at 50.0 µM 48.6% | [9]; at 1.2 µM -1% | [9]; at 3.7 µM -6% | [9]; at 11.0 µM 21% | [9]; at 33.0 µM 15% | [9]; at 100.0 µM -5% | [10]; [16] 5% | [10]; [17] 10% | [10]; at 50.0 µM 29.5% | [11]; at 1.2 µM -3% | [11]; at 3.7 µM 4% | [11]; [16] -1% | [11]; at 11.0 µM 11% | [11]; at 33.0 µM 15% | [11]; [17] 33% | [11]; at 100.0 µM 18% | [12]; at 1.2 µM -1% | [12]; at 3.7 µM 3% | [12]; at 11.0 µM 7% | [12]; at 33.0 µM 24% | [12]; at 100.0 µM 11% | [13]; at 1.2 µM 1% | [13]; at 3.7 µM 3% | [13]; at 11.0 µM 18% | [13]; at 33.0 µM 50% | [13]; at 100.0 µM 20% | [14]; [16] 21% | [14]; at 50.0 µM 41.7% | [15]; at 1.2 µM 4% | [15]; at 3.7 µM 8% | [15]; at 11.0 µM 30% | [15]; at 33.0 µM 62% | [15]; at 100.0 µM 55%
active: [3]; at 11.0 µM 70% | [3]; at 33.0 µM 87% | [7]; at 33.0 µM 73% | [11]; at 50.0 µM 95% | [14]; [17] 87%
